Data taken from PubChem BioAssay (EPA / NIEHS).
Values joined by “and” are separate entries in the source; they are usually repeats but may differ in a detail not shown here. Equal entries are not always repeated. Results filed as inconclusive are left out. Where a structure was tested more than once in an assay, its records may differ in their call. Active and inactive are the calls of the source. How the source made its calls, unless noted: active means hit-call score of the fitted dose curve at least 0.9, where 1 is the maximum; inconclusive means response in the unintended direction; inactive means score below 0.9.

What was measured:
[1] = Tanguay_ZF_120hpf_PIG_legacy: (Legacy) Oregon State University Tanguay Lab 120 Hour Post-fertilization zebrafish Assay for Pigmentation Malformation (AID 2283650)
Outline: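 Tropical 5D wild-type zebrafish embryos, dechorionated with pronase at 4 hpf, were exposed singly from 6 hpf to 120 hpf statically at 28C in sealed, dark plates with 0.64% DMSO; pigmentation scored present/absent by brightfield microscopy, fitted against DMSO.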

[2] = Tanguay_ZF_120hpf_CIRC_legacy: (Legacy) Oregon State University Tanguay Lab 120 Hour Post-fertilization zebrafish Assay for Circulatory Malformation (AID 2283651)
Outline: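 Read-out: presence or absence of circulatory malformation at 120 hpf, scored by brightfield microscopy, fitted in the gain-of-signal direction against DMSO baseline. Wild-type 5D larvae were exposed from 6 hpf after enzymatic chorion removal.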

[3] = Tanguay_ZF_120hpf_TRUN_legacy: (Legacy) Oregon State University Tanguay Lab 120 Hour Post-fertilization zebrafish Assay for Truncated Body (AID 2283655)
Outline: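 5D wild-type larvae; pronase dechorionation; static exposure 6→120 hpf, 28C; DMSO 0.64% final; 5uM trimethyltin chloride positive control. Readout: presence/absence of truncated body, analyzed relative to DMSO.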

[4] = Tanguay_ZF_120hpf_NC_legacy: (Legacy) Oregon State University Tanguay Lab 120 Hour Post-fertilization zebrafish Assay for Notochord and Tail Malformation (AID 2283656)
Outline: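 Dechorionated Tropical 5D wild-type zebrafish embryos, one per well from 6 hpf, statically exposed to 120 hpf at 28C in 0.64% DMSO final. Notochord distortion scored present/absent by brightfield; dead embryos excluded.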

[5] = test system: Thyroperoxidase (TPO), gene 54314; assay: CCTE_Simmons_AUR_rTPO: CCTE's Amplex UltraRed Assay for Thyroperoxidase (TPO) Inhibition, Simmons Lab (AID 2283662);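 on AC50: potency for loss of signal meaning inhibition of peroxidase activity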
Outline: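 Cell-free peroxidase activity assay using rat thyroid gland microsomes with excess H2O2 (300 uM) and 25 uM Amplex UltraRed. Compounds tested from 5 nM to 87.5 uM; fluorescence measured after 30 min at 37C, analysed relative to DMSO baseline.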

[6] = read-out: xenobiotic metabolism (CYP2C9), CYP2C9 (gene 1559); assay: CLD_CYP2C9_6hr: CellzDirect (CLD) Gene Expression Assay for xenobiotic metabolism (CYP2C9) at 6 hours (AID 2283664)
Outline: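 Primary human hepatocytes dosed daily with test chemicals at multiple concentrations; harvested at 6 h. CYP2C9 mRNA induction measured by qNPA chemiluminescence. Gain of signal fitted against 0.2% DMSO vehicle; cytotoxicity annotated from phase-contrast morphology.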

[7] = CCTE_Simmons_CellTiterGLO_HEK293T: Viability Assessment in CCTE's Assays for Thyroperoxidase (TPO) Inhibition, Simmons Lab (AID 2283665);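 on AC50: cells exposed to compound for 24 h before readout; actives reduce ATP signal below DMSO vehicle meaning cytotoxicity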
Outline: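 HEK293T, 10 000 cells/well, DMEM + 1% FBS; 8-pt titration 5 nM–87.5 uM [final], 0.5% DMSO; 24 hr, 37C, 5% CO2; CellTiter-Glo luminescence; n=3 biological replicates.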

[8] = read-out: alkyl and aryl transferase (GSTA2), GSTA2 (gene 2939); assay: CLD_GSTA2_6hr: CellzDirect (CLD) Gene Expression Assay for alkyl and aryl transferase (GSTA2) at 6 hours (AID 2283666)
Outline: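 Primary human hepatocytes from two donor preparations were dosed daily with fresh compound at multiple concentrations, 0.2% DMSO vehicle. GSTA2 mRNA was measured at 6 hours by qNPA chemiluminescence; induction fitted relative to DMSO, with cytotoxicity flagged morphologically.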

[9] = Tanguay_ZF_120hpf_TR_legacy: (Legacy) Oregon State University Tanguay Lab 120 Hour Post-fertilization zebrafish Assay for Touch Response (AID 2283667)
Outline: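 Tropical 5D wild-type zebrafish embryos were exposed statically in sealed, foil-covered plates at 28C until 120 hpf, with 0.64% (vol/vol) final DMSO. Touch response was scored as present or absent; embryos that died were not scored.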

[10] = read-out: organic anion transporter (SLCO1B1), SLCO1B1 (gene 10599); assay: CLD_SLCO1B1_6hr: CellzDirect (CLD) Gene Expression Assay for organic anion transporter (SLCO1B1) at 6 hours (AID 2283668);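 further: active means mRNA induction above DMSO baseline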
Outline: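 Primary human hepatocytes dosed daily with test chemicals (multiple concentrations) in 0.2% DMSO vehicle; harvested at 6 h. SLCO1B1 mRNA quantified by qNPA chemiluminescence, fitted as gain-of-signal versus DMSO; cytotoxicity from phase-contrast morphology flagged alongside.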

[11] = read-out: xenobiotic metabolism (CYP1A2), CYP1A2 (gene 1544); assay: CLD_CYP1A2_6hr: CellzDirect (CLD) Gene Expression Assay for xenobiotic metabolism (CYP1A2) at 6 hours (AID 2283663);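 on AC50: potency is for induction meaning a rise in mRNA above DMSO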
Outline: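 Primary human hepatocytes from two donor preparations, dosed daily with multiple concentrations in 0.2% DMSO and harvested at 6 h. CYP1A2 mRNA induction measured by chemiluminescent qNPA, gain of signal fitted against DMSO; cytotoxicity flagged morphologically.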

[12] = read-out: sulfotransferase (SULT2A), SULT2A1 (gene 6822); assay: CLD_SULT2A_6hr: CellzDirect (CLD) Gene Expression Assay for sulfotransferase (SULT2A) at 6 hours (AID 2283669);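 further: hits raise transcript level above the DMSO vehicle baseline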
Outline: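 Primary human hepatocytes from two donor preparations were dosed daily with chemicals or 0.2% DMSO and harvested at 6 h. Transcript induction read by qNPA chemiluminescence, fitted for gain of signal relative to DMSO; morphology-based cytotoxicity annotated.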

[13] = read-out: solute carrier (SLC22A6), SLC22A6 (gene 9356); assay: LTEA_HepaRG_SLC22A6: Life Technologies and Expression Analysis (LTEA) Assay for solute carrier (SLC22A6) using HepaRG (AID 2283653; active means hit-call score of the fitted dose curve at least 0.9, where 1 is the maximum; inactive means score below 0.9); conditions: mRNA level, 48 h; actives raise or lower the signal
Outline: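 This endpoint tracks SLC22A6 mRNA induction or suppression in human HepaRG cultures after 48 h dosing, concentrations reaching 100 uM. Values derive from bidirectional fitting against DMSO controls.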

[14] = read-out: solute carrier (SLC10A1), SLC10A1 (gene 6554); assay: LTEA_HepaRG_SLC10A1: Life Technologies and Expression Analysis (LTEA) Assay for solute carrier (SLC10A1) using HepaRG (AID 2283657; active means hit-call score of the fitted dose curve at least 0.9, where 1 is the maximum; inactive means score below 0.9); conditions: mRNA level, 48 h; actives raise or lower the signal
Outline: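 Differentiated HepaRG cells were plated 48 h, then exposed in serum-free induction medium for 48 h to 8 concentrations (top 100 uM, half-log steps, 0.5% DMSO). SLC10A1 mRNA was quantified by qRT-PCR normalized to ACTB, GAPDH, POLR2A; bidirectional fit versus DMSO.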

[15] = read-out: matrix metalloproteinase-1 (MMP1), MMP1 (gene 4312); assay: LTEA_HepaRG_MMP1: Life Technologies and Expression Analysis (LTEA) Assay for matrix metalloproteinase-1 (MMP1) using HepaRG (AID 2283658; active means hit-call score of the fitted dose curve at least 0.9, where 1 is the maximum; inactive means score below 0.9); conditions: mRNA level, 48 h; actives raise or lower the signal
Outline: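 Bidirectional concentration-response fitting relative to 0.5% DMSO gives the endpoint, derived from MMP1 mRNA levels (qRT-PCR) in human HepaRG cells treated 48 h with chemicals up to 100 uM.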

[16] = read-out: xenobiotic metabolism (CYP1A1), CYP1A1 (gene 1543); assay: CLD_CYP1A1_6hr: CellzDirect (CLD) Gene Expression Assay for xenobiotic metabolism (CYP1A1) at 6 hours (AID 2283661);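 on AC50: potency for transcript induction above DMSO vehicle baseline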
Outline: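 Primary human hepatocytes from two donors, compound versus 0.2% DMSO vehicle. CYP1A1 mRNA measured 6 h after dosing by quantitative nuclease protection assay with chemiluminescent read-out; induction fitted relative to DMSO, cytotoxicity flagged by microscopy.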

[17] = read-out: kallikrein-3 (KLK3), KLK3 (gene 354); assay: LTEA_HepaRG_KLK3: Life Technologies and Expression Analysis (LTEA) Assay for kallikrein-3 (KLK3) using HepaRG (AID 2283652; active means hit-call score of the fitted dose curve at least 0.9, where 1 is the maximum; inactive means score below 0.9); conditions: mRNA level, 48 h; actives raise or lower the signal
Outline: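 Differentiated human HepaRG cells in serum-free induction medium exposed 48 h in duplicate, eight-point half-log series from 100 uM in 0.5% DMSO. KLK3 mRNA by qRT-PCR, normalised to ACTB, GAPDH, POLR2A; bidirectional fit versus DMSO.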

[18] = read-out: ABC Transporter (ABCB1), ABCB1 (gene 5243); assay: CLD_ABCB1_6hr: CellzDirect (CLD) Gene Expression Assay for ABC Transporter (ABCB1) at 6 hours (AID 2283659);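 further: hits raise ABCB1 transcript above the DMSO vehicle baseline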
Outline: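 Primary human hepatocytes (two donor preparations) dosed daily for two days with chemicals at multiple concentrations, 0.2% DMSO vehicle; harvested 6 h post-dose. ABCB1 mRNA induction quantified by qNPA chemiluminescence; gain-of-signal fitted versus DMSO.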

[19] = Tanguay_ZF_120hpf_CFIN_legacy: (Legacy) Oregon State University Tanguay Lab 120 Hour Post-fertilization zebrafish Assay for Caudal Fin Malformation (AID 2283649)
Outline: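 Embryos were collected from Tropical 5D wild-type adults and dechorionated at 4 hpf. At 6 hpf each was exposed, one per well, at 0.64% DMSO and 28C. At 120 hpf fin morphology was scored; dead embryos were excluded.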

Measured: AC50

Oc1cc(Cl)ccc1Oc1ccc(Cl)cc1Cl
active: [5] 36.3 µM and 21.6 µM and 43.6 µM | [7] 13.1 µM [middle of 4 runs]
inactive: [1] | [2] | [3] | [4] | [5] | [6] | [8] | [9] | [10]

CNC(=O)Oc1ccccc1OC(C)C
inactive: [1] | [2] | [3] | [4] | [11] | [6] | [9] | [10] | [12]

CCCN(CCC)c1c([N+](=O)[O-])cc(C(F)(F)F)cc1[N+](=O)[O-]
active: [16] 3.69 µM
inactive: [1] | [2] | [13] | [3] | [4] | [14] | [15] | [11] | [8] | [9] | [12]

CNC(=O)/C=C(\C)OP(=O)(OC)OC
inactive: [1] | [2] | [3] | [4] | [11] | [7] | [9] | [10] | [12]
active: [5] 39.1 µM

CC1(c2ccc(Oc3ccccc3)cc2)OC(=O)N(Nc2ccccc2)C1=O (configuration not stated)
active: [5] 2.45 µM | [7] 20.2 µM
inactive: [1] | [2] | [3] | [4] | [6] | [8] | [9] | [10] | [12]

Cc1[nH]c(=O)n(C(C)(C)C)c(=O)c1Cl
active: [14] 50 µM | [9] 7.93 nM
inactive: [1] | [2] | [13] | [3] | [4] | [15] | [11] | [6] | [12]

O=[N+]([O-])c1c(Cl)c(Cl)c(Cl)c(Cl)c1Cl
inactive: [1] | [2] | [3] | [4] | [16] | [8] | [9] | [10]

CCOCN(C(=O)CCl)c1c(C)cccc1CC
active: [3] 47.5 µM
inactive: [1] | [2] | [4] | [11] | [8] | [9] | [10] | [12]

CN1CSC(=S)N(C)C1
inactive: [1] | [2] | [17] | [13] | [3] | [14] | [15] | [11] | [7] | [8] | [9] | [10] | [12]
active: [4] 6.95 µM | [5] 6.52 µM

CCCN(CCOc1c(Cl)cc(Cl)cc1Cl)C(=O)n1ccnc1
active: [14] 35.9 µM | [15] 69.2 µM | [11] 0.0805 µM | [7] 89.5 µM
inactive: [1] | [2] | [13] | [3] | [4] | [5] | [6] | [9] | [12]

Oc1ccc(Cl)cc1Cc1ccccc1
inactive: [1] | [2] | [3] | [4] | [8] | [9]
active: [5] 12.7 µM

O=C(Nc1ccccc1)Nc1cnns1
active: [5] 43.8 µM | [11] 3.08 µM
inactive: [1] | [2] | [3] | [4] | [7] | [8] | [9] | [10] | [12]

CC1(C)C(C=C(Cl)Cl)C1C(=O)OC(C#N)c1ccc(F)c(Oc2ccccc2)c1 (configuration not stated)
inactive: [1] | [2] | [17] | [13] | [3] | [15] | [11] | [8] | [12]
active: [14] 50 µM

Clc1ccccc1-c1nnc(-c2ccccc2Cl)nn1
inactive: [1] | [2] | [3] | [4] | [11] | [8] | [12]

O=[N+]([O-])/N=C1\NCCN1Cc1ccc(Cl)nc1
inactive: [1] | [2] | [3] | [4] | [11] | [6] | [8] | [9] | [10] | [12]

N#Cc1c(Cl)c(Cl)c(Cl)c(C#N)c1Cl
active: [3] 47.8 µM | [14] 27.8 µM | [15] 13.3 µM | [11] 31.7 µM | [12] 33.5 µM
inactive: [1] | [2] | [13] | [4] | [8]

O=C(O)COc1ccc(Cl)cc1Cl
inactive: [1] | [2] | [3] | [4] | [18] | [6] | [8] | [9]
active: [11] 1.89 µM

O=S(=O)(O)C(F)(F)C(F)(F)C(F)(F)C(F)(F)C(F)(F)C(F)(F)C(F)(F)C(F)(F)F
inactive: [1] | [2] | [3] | [4] | [5] | [11] | [12]
active: [1] 46.6 µM | [2] 42.5 µM | [3] 10.6 µM and 21.2 µM | [7] 64.1 µM and 57.1 µM | [9] 9.61 µM and 16.3 µM and 13.3 µM

COP(=S)(OC)Oc1ccc([N+](=O)[O-])cc1
active: [16] 2.88 µM | [5] 4.82 µM | [11] 3.16 µM
inactive: [19] | [1] | [2] | [3] | [4] | [7] | [9] | [10] | [12]

CCOC1Oc2ccc(OS(C)(=O)=O)cc2C1(C)C (configuration not stated)
active: [14] 84.8 µM
inactive: [1] | [2] | [17] | [13] | [3] | [15] | [8] | [9] | [12]

ClC1C(Cl)C(Cl)C(Cl)C(Cl)C1Cl (configuration not stated)
inactive: [1] | [2] | [13] | [3] | [4] | [14] | [15] | [8] | [9] | [12]
